From the antibiotic and cytotoxicity screens of Wong et al. (2023)
The campaign covered roughly 39,000 compounds. About 1,500 (3.8%) were called active. For the sample, actives were picked, then their nearest neighbours and some compounds at random.

What follows are molecules tested on HSkMC (human skeletal muscle cells) (assay: cytotoxicity call (relative viability < 0.9)). Settings: 10 µM.

**Q.** With C[C@H]1CN([C@@H](C)CO)C(=O)c2cc(NC(=O)Nc3ccc(F)cc3)ccc2O[C@H]1CN(C)CC1CCCCC1 as the molecule, how does the cytotoxicity call read?
**A.** inactive

**Q.** How did the cytotoxicity call turn out when CO[C@H](CN(C)C(=O)C1CCOCC1)[C@H](C)CN(C(=O)Nc1ccc(C(F)(F)F)cc1)[C@@H](C)CO was run?
**A.** inactive

**Q.** C[C@H](CO)N1C[C@H](C)[C@@H](CN(C)Cc2ccc(Cl)c(Cl)c2)Oc2ccc(NS(=O)(=O)c3ccc(F)cc3)cc2CC1=O was tested. Which cytotoxicity call did it give?
**A.** inactive

**Q.** Which cytotoxicity call does the source give for CCCC[P+](CCCC)(CCCC)Cc1ccc(NC(=O)[C@@H](Cc2ccc3ccccc3c2)N=C(NC2CCCCC2)NC2CCCCC2)cc1 here?
**A.** active

**Q.** For C[C@H](CO)N1C[C@H](C)[C@H](CN(C)CC2CCCCC2)Oc2ccc(NC(=O)Nc3ccc(F)cc3)cc2CC1=O, which cytotoxicity call is on record?
**A.** inactive

**Q.** C[C@H](CO)N1C[C@H](C)[C@H](CN(C)Cc2ccc(C(F)(F)F)cc2)Oc2ccc(NC(=O)C3CCCCC3)cc2C1=O was tested. Which cytotoxicity call did it give?
**A.** inactive

**Q.** For C[C@H]1CN([C@@H](C)CO)C(=O)c2cc(NC(=O)C3CCCCC3)ccc2O[C@@H]1CN(C)Cc1ccc(-c2ccccc2)cc1, which cytotoxicity call is on record?
**A.** inactive

**Q.** How did the cytotoxicity call turn out when Cc1cc(C(C)(C)CC(C)(C)C)ccc1OCCOCC[N+](C)(C)Cc1ccccc1.[Cl-] was run?
**A.** active

**Q.** How did the cytotoxicity call turn out when Cc1ccc(S(=O)(=O)Nc2ccc3c(c2)C(=O)N([C@H](C)CO)C[C@@H](C)[C@H](CN(C)CC2CCCCC2)OCCCC[C@@H](C)O3)cc1 was run?
**A.** inactive

**Q.** How did the cytotoxicity call turn out when Cc1nc2ccccc2n1Cc1ccc(Cl)cc1 was run?
**A.** inactive

**Q.** With O=C(C[C@@H]1CC=CCC[C@@H](Cc2ccc(F)cc2)C(=O)OC[C@H](Cc2ccccc2)NC1=O)NCCO as the molecule, how does the cytotoxicity call read?
**A.** inactive

**Q.** Which cytotoxicity call does the source give for Nc1ccc2c(c1)nc(CO)n2CCO here?
**A.** inactive

**Q.** How did the cytotoxicity call turn out when CC(=O)O[C@H]1C[C@@]2(C)[C@@H](C[C@@H](O)[C@@H]3[C@@]4(C)CC[C@@H](O)[C@@H](C)[C@@H]4CC[C@@]32C)/C1=C(/CCC=C(C)C)C(=O)O was run?
**A.** inactive

**Q.** With COc1ccc(CN(C)C[C@@H]2OCCCC[C@H](C)Oc3ccc(NC(=O)Nc4ccc(C(F)(F)F)cc4)cc3C(=O)N([C@@H](C)CO)C[C@@H]2C)cc1 as the molecule, how does the cytotoxicity call read?
**A.** active

**Q.** How did the cytotoxicity call turn out when C[C@@H]1CCCCO[C@H](CN(C)Cc2ccccc2)[C@@H](C)CN([C@@H](C)CO)C(=O)c2cc(NC(=O)Nc3ccc(C(F)(F)F)cc3)ccc2O1 was run?
**A.** active

**Q.** Cc1ccc(S(=O)(=O)N(C)C[C@H]2Oc3ccc(NC(=O)Nc4ccc(C(F)(F)F)cc4)cc3C(=O)N([C@H](C)CO)C[C@H]2C)cc1 was tested. Which cytotoxicity call did it give?
**A.** active

**Q.** How did the cytotoxicity call turn out when C[C@H]1CN([C@@H](C)CO)C(=O)Cc2cc(NC(=O)Cc3ccccc3)ccc2O[C@H]1CN(C)S(=O)(=O)c1ccccc1 was run?
**A.** inactive

**Q.** How did the cytotoxicity call turn out when C[C@H]1CN([C@@H](C)CO)C(=O)c2cc(NC(=O)c3ccncc3)ccc2O[C@H]1CN(C)Cc1ccncc1 was run?
**A.** inactive

**Q.** How did the cytotoxicity call turn out when O=C(Nc1cccc2cccnc12)[C@@H]1[C@H](c2ccc(I)cc2)CC(=O)N1C(=O)OCc1ccccc1 was run?
**A.** inactive

**Q.** With CC(C)N1C[C@H](C)[C@@H](CN(C)Cc2ccc(Oc3ccccc3)cc2)Oc2c(NC(=O)C3CCN(C)CC3)cccc2C1=O as the molecule, how does the cytotoxicity call read?
**A.** inactive

**Q.** COc1ccc(NC(=O)Nc2ccc3c(c2)C(=O)N([C@H](C)CO)C[C@H](C)[C@@H](CN(C)Cc2ccc(C(F)(F)F)cc2)OCCCC[C@H](C)O3)cc1 was tested. Which cytotoxicity call did it give?
**A.** inactive

**Q.** With COc1ccc(CN(C)C[C@H]2OCCCC[C@H](C)Oc3ccc(NC(=O)c4ccccc4)cc3C(=O)N([C@H](C)CO)C[C@@H]2C)cc1 as the molecule, how does the cytotoxicity call read?
**A.** inactive

**Q.** With O=C(Nc1ccc(Cl)cc1)Nc1ccc(Cl)c(Cl)c1 as the molecule, how does the cytotoxicity call read?
**A.** active

**Q.** C[C@@H]1CN([C@@H](C)CO)C(=O)c2cc(NC(=O)CCCN(C)C)ccc2O[C@@H](C)CCCCO[C@@H]1CN(C)CC1CCCCC1 was tested. Which cytotoxicity call did it give?
**A.** inactive

**Q.** For O=C(C[C@H]1C[C@@H]2c3cc(NC(=O)c4ccc5c(c4)OCO5)ccc3O[C@@H]2[C@@H](CO)O1)NCc1ccc(Oc2ccccc2)cc1, which cytotoxicity call is on record?
**A.** inactive

**Q.** How did the cytotoxicity call turn out when CC1CC2C3CC(F)C4=CC(=O)C=CC4(C)C3(F)C(O)CC2(C)C1(O)C(=O)COC(=O)C(C)(C)C (stereo not drawn) was run?
**A.** inactive

**Q.** Which cytotoxicity call does the source give for CN1CCN(C(=O)[C@H]2C[C@H]3CN(c4ncc(F)cn4)C[C@@H]3N2C)CC1 here?
**A.** inactive

**Q.** For CNc1nc(OCC#N)nc(N2CCCCC2)n1, which cytotoxicity call is on record?
**A.** inactive

**Q.** CCC(=O)N1C[C@]2(C1)CN([C@@H](CO)c1[nH]c3cc(ccc3c12)OC)S(=O)(=O)C was tested. Which cytotoxicity call did it give?
**A.** inactive

**Q.** For COc1cccc(S(=O)(=O)N(C)C[C@H]2Oc3ncc(-c4cccc(C(=O)N(C)C)c4)cc3C(=O)N([C@@H](C)CO)C[C@@H]2C)c1, which cytotoxicity call is on record?
**A.** inactive

**Q.** For Cc1ccc(S(=O)(=O)N[C@@H]2CC[C@@H](CC(=O)N3CCC(Cc4ccccc4)CC3)O[C@H]2CO)cc1, which cytotoxicity call is on record?
**A.** inactive

**Q.** How did the cytotoxicity call turn out when C[C@H](CO)N1C[C@H](C)[C@H](CN(C)Cc2ccc(Cl)c(Cl)c2)Oc2ccc(NC(=O)NC3CCCCC3)cc2CC1=O was run?
**A.** inactive

**Q.** Which cytotoxicity call does the source give for C[C@H]1CN([C@@H](C)CO)C(=O)c2cc(C#Cc3ccccc3)cnc2O[C@H]1CN(C)C(=O)CCN1CCCCC1 here?
**A.** inactive

**Q.** With C[C@@H]1CN([C@H](C)CO)C(=O)c2cc(NS(C)(=O)=O)ccc2O[C@@H](C)CCCCO[C@@H]1CN(C)Cc1ccncc1 as the molecule, how does the cytotoxicity call read?
**A.** inactive

**Q.** C[C@H](CO)N1C[C@H](C)[C@@H](CN(C)S(=O)(=O)c2cccs2)OCCCC[C@H](C)Oc2ccc(NC(=O)Nc3ccc(C(F)(F)F)cc3)cc2C1=O was tested. Which cytotoxicity call did it give?
**A.** inactive

**Q.** Which cytotoxicity call does the source give for Cn1cnc(CCNC(=O)C[C@H]2CC[C@H]3[C@@H](COC[C@H](O)CN3C(=O)Nc3ccc(Cl)cc3)O2)c1 here?
**A.** inactive

**Q.** How did the cytotoxicity call turn out when C[C@@H]1CCCCO[C@H](CN(C)C(=O)c2ccccc2)[C@H](C)CN([C@@H](C)CO)C(=O)c2cc(NC(=O)CCCCCC(=O)Nc3ccccc3N)ccc2O1 was run?
**A.** inactive

**Q.** With COc1ccc(S(=O)(=O)N(C)C[C@H]2Oc3ccc(NC(=O)CCCN(C)C)cc3CC(=O)N([C@@H](C)CO)C[C@@H]2C)cc1 as the molecule, how does the cytotoxicity call read?
**A.** inactive

**Q.** For COc1ccc2c3c([nH]c2c1)[C@H](CO)N(C[C@]13CN(CC2CCCCC2)C1)C(=O)Nc1cccc(c1)F, which cytotoxicity call is on record?
**A.** active

**Q.** C[C@@H]1CN([C@@H](C)CO)C(=O)c2cc(NC(=O)Nc3ccc(F)cc3)ccc2O[C@@H]1CN(C)C(=O)Nc1ccc(C(F)(F)F)cc1 was tested. Which cytotoxicity call did it give?
**A.** active

**Q.** Cc1noc(C)c1S(=O)(=O)N(C)C[C@@H]1Oc2ccc(NC(=O)CCC(F)(F)F)cc2CC(=O)N([C@@H](C)CO)C[C@H]1C was tested. Which cytotoxicity call did it give?
**A.** inactive

**Q.** How did the cytotoxicity call turn out when C[C@H](CO)N1C[C@H](C)[C@@H](CN(C)Cc2ccc(C(F)(F)F)cc2)Oc2ccc(NC(=O)Nc3ccccc3)cc2C1=O was run?
**A.** inactive

**Q.** With CN1C(=O)c2cc(NC(=O)Nc3cccc(C#N)c3)ccc2OC[C@H]2O[C@@H](CC(=O)Nc3ccc4c(c3)CCC4)CC[C@@H]21 as the molecule, how does the cytotoxicity call read?
**A.** inactive
